Measurements as given in PubChem BioAssay AID1159580 (chemical genetic matrix, 2015).
The whole screen tested about 5,500 compounds, of which about 2,000 (36%) were called active. Not shown: some 18% with an inconclusive outcome. Rule as the data show it: active = normalized growth mostly below about 0.91 (no sharp cut-off); inconclusive = no clear call, values can overlap the other calls; inactive = mostly above about 0.92. Some of the results follow.

Experiment: chemical genetic growth profiling, strain panel (AID 1159580);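 also: tested at 20 µM; growth read once vehicle control cultures reached saturation at 30 °C; 1 = growth at the plate median or of vehicle wells; lower values mean less growth of the strain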
Conditions: S. cerevisiae deletion strains, growth OD

Measured: normalized growth

NNCc1ccccc1
inactive: locus YAL021C, strain ccr4, hits give low values 0.993 | locus YAL026C, strain drs2, hits give low values 0.986 | locus YAL030W, strain snc1, hits give low values 0.979 | locus YBL061C, strain skt5, hits give low values 0.983 | locus YBR009C, strain hhf1, hits give low values 1 | locus YBR023C, strain chs3, hits give low values 0.982 | locus YBR171W, strain sec66, hits give low values 0.97 | locus YBR231C, strain swc5, hits give low values 1.01 | locus YBR279W, strain paf1, hits give low values 0.982 | locus YCL011C, strain gbp2, hits give low values 0.99 | locus YCL016C, strain dcc1, hits give low values 0.982 | locus YCL069W, strain vba3, hits give low values 0.993 | locus YCR088W, strain abp1, hits give low values 0.974 | locus YDL005C, strain med2, hits give low values 0.992 | locus YDL040C, strain nat1, hits give low values 0.971 | locus YDR001C, strain nth1, hits give low values 0.989 | locus YDR069C, strain doa4, hits give low values 0.976 | locus YDR137W, strain rgp1, hits give low values 0.96 | locus YDR159W, strain sac3, hits give low values 0.983 | locus YDR195W, strain ref2 1.02 | locus YDR297W, strain sur2, hits give low values 0.989 | locus YDR334W, strain swr1, hits give low values 0.99 | locus YDR335W, strain msn5, hits give low values 1 | locus YDR392W, strain spt3, hits give low values 1 | locus YEL003W, strain gim4, hits give low values 0.996 | locus YEL037C, strain rad23, hits give low values 0.991 | locus YEL061C, strain CIN8 (second series), hits give low values 0.978 | locus YER015W, strain faa2, hits give low values 0.999 | locus YER016W, strain bim1, hits give low values 0.998 | locus YER111C, strain swi4, hits give low values 0.988 | locus YER155C, strain BEM2 (second series), hits give low values 0.989 | locus YFR010W, strain ubp6, hits give low values 0.989 | locus YGL167C, strain pmr1, hits give low values 0.989 | locus YGL173C, strain kem1, hits give low values 0.961 | locus YGL227W, strain vid30, hits give low values 0.994 | locus YGL240W, strain doc1, hits give low values 0.98 | locus YGL253W, strain hxk2, hits give low values 0.993 | locus YHR013C, strain ard1, hits give low values 1.03 | locus YHR027C, strain rpn1, hits give low values 0.997 | locus YHR142W, strain chs7, hits give low values 0.985 | locus YJL092W, strain hpr5, hits give low values 0.993 | locus YJL095W, strain BCK1 (second series), hits give low values 0.986 | locus YJL115W, strain asf1, hits give low values 0.987 | locus YJL129C, strain trk1, hits give low values 0.978 | locus YJL154C, strain vps35, hits give low values 0.986 | locus YJL164C, strain tpk1, hits give low values 0.98 | locus YJL166W, strain qcr8, hits give low values 0.997 | locus YJL187C, strain SWE1, hits give low values 0.987 | locus YKL160W, strain elf1, hits give low values 0.988 | locus YKR026C, strain gcn3, hits give low values 0.974 | locus YKR091W, strain srl3, hits give low values 0.985 | locus YLL001W, strain dnm1, hits give low values 0.983 | locus YLL026W, hits give low values 1 | locus YLL041C, strain sdh2, hits give low values 0.992 | locus YLR027C, strain aat2, hits give low values 0.991 | locus YLR221C, strain rsa3, hits give low values 0.978 | locus YLR258W, strain gsy2, hits give low values 0.987 | locus YLR262C, strain YPT6 (second series), hits give low values 0.906 | locus YLR320W, strain mms22, hits give low values 0.993 | locus YLR342W, strain FKS1, hits give low values 0.981 | locus YLR357W, strain rsc2, hits give low values 0.967 | locus YLR370C, strain arc18, hits give low values 0.983 | locus YLR384C, strain iki3, hits give low values 0.992 | locus YML120C, strain ndi1, hits give low values 0.979 | locus YMR058W, strain fet3, hits give low values 0.996 | locus YMR125W, strain sto1, hits give low values 0.986 | locus YMR129W, hits give low values 0.99 | locus YMR205C, strain PFK2, hits give low values 0.976 | locus YMR231W, strain pep5, hits give low values 0.994 | locus YNL071W, strain lat1, hits give low values 1.01 | locus YNL209W, strain ssb2, hits give low values 0.989 | locus YNL248C, strain rpa49, hits give low values 0.993 | locus YNL322C, strain KRE1 (second series), hits give low values 0.992 | locus YNR049C, strain mso1, hits give low values 0.99 | locus YOR001W, strain rrp6, hits give low values 0.994 | locus YOR070C, strain gyp1, hits give low values 0.989 | locus YOR080W, strain dia2, hits give low values 0.983 | locus YOR083W, strain WHI5, hits give low values 0.987 | locus YOR106W, strain vam3, hits give low values 0.963 | locus YOR265W, strain rbl2, hits give low values 1 | locus YOR270C, strain vph1, hits give low values 0.979 | locus YOR290C, strain snf2, hits give low values 0.987 | locus YPL051W, strain arl3, hits give low values 0.969 | locus YPL078C, strain atp4, hits give low values 0.997 | locus YPL106C, strain sse1, hits give low values 0.963 | locus YPL240C, strain hsp82, hits give low values 1
